PKA kinase inh: inhibitors of human PKA kinase activity, primary screen, biochemical, ATP-depletion luminescence, Kemptide substrate; cAMP-dependent protein kinase catalytic subunit alpha (Homo sapiens), P17612; PKA Kemptide phosphorylation, Kinase-Glo ATP luminescence; inhibition, % at 6 µM; 65,000 compounds, 0.1% hits; AID 524, 2006;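 active = inhibition above the screen-wide mean inhibition plus 3 SD, cut at about 21% in these data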
ROCK2 blocker: inhibitors of human ROCK2 kinase, primary screen, biochemical, high-throughput, luminescence | AID 604, 2007 | 60,000 compounds, 0.35% hits | Rho-associated protein kinase 2 (Homo sapiens), O75116 | inhibition, % at 6 µM | purified ROCK2, Kinase-Glo ATP depletion luminescence;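 active = inhibition above the screen-wide mean inhibition plus 3 SD, cut at about 18% in these data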;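 also: plate controls were DMSO wells for no effect and Y-27632 control wells after no-enzyme background subtraction for full effect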
D1 mod: D1 CRE-luciferase signal change, two-sided – cell-based, HEK293 D1, dopamine EC30, D1 allosteric modulator project, primary screen; D(1A) dopamine receptor (Homo sapiens), P21728; dopamine EC30 potentiation; actives deviate in either direction; B-score at 10 µM; 58,000 compounds, 5.9% hits; AID 641, 2007;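 active = luminescence count or its row- and column-corrected plate score outside the 99.7% band of the plate's sample wells, on either side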
hDAT+cocaine: changed hDAT dopamine uptake under cocaine IC80, either direction, primary screen, cocaine antagonist project, cell-based, LLC-PK1 hDAT, [14C]-dopamine uptake, MLSMR | 110,000 compounds, 1.3% hits | LLC-PK1 hDAT cells, [14C]-dopamine uptake with cocaine IC80; actives deviate in either direction | Sodium-dependent dopamine transporter (Homo sapiens), Q01959 | B-score at 10 µM;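 active = Z score or B-score, a plate-position-corrected score, falls beyond the plate's 99.7% confidence bounds, in either direction; inactive = both scores lie inside the 99.7% bounds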;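 also: scored against the spread of the other compound wells on the same plate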
Target sequence (Q01959 whole entry, looked up): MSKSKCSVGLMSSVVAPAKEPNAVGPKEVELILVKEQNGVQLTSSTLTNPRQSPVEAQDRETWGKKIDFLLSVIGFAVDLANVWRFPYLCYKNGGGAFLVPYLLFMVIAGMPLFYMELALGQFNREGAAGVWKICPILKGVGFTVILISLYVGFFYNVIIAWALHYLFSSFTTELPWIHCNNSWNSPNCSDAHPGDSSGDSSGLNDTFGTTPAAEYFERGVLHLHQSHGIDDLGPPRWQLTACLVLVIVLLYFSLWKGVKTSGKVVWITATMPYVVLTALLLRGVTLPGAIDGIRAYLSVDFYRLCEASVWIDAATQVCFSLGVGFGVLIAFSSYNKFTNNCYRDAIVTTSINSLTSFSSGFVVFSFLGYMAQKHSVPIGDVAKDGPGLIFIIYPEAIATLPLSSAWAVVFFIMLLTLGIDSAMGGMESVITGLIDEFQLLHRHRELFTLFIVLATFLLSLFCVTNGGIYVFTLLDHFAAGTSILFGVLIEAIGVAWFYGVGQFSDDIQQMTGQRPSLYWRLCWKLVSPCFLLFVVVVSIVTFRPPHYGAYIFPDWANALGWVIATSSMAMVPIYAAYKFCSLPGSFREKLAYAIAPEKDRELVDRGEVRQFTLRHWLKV
* marks the source's active call; other numbers are inactive results; . = not tested or not shown. Shown is part of a subset that was picked to be rich in hits.

SMILES	PKA kinase inh	ROCK2 blocker	D1 mod	hDAT+cocaine
CCCCCn1c2nc3ccccc3nc2c2c(=O)n(CC3CCCO3)c(C)nc21 (stereo not given)	4.0	8.6	1.12	.
Cc1nc(-c2cccc(NC(=O)c3cccs3)c2)cs1	.	.	.	3.22*
COc1ccc(OC)c(NC(=O)CSc2nnnn2-c2ccc3c(c2)OCO3)c1	5.7	-0.7	1.38	-3.51*
COC(=O)c1cc(NC(=O)Cn2c(=O)cnc3ccccc32)cc(C(=O)OC)c1	11.7	4.1	0.092	-0.8
Cc1cc(C)n2nc(SCC(=O)N(C(C)C)C(C)C)nc2n1	5.9	7.9	0.481	-8.91*
CCOC(=O)C1=C(C)N(CCCC(=O)O)C(=O)NC1c1ccccc1OS(=O)(=O)c1ccc(C)cc1 (stereo not given)	.	.	.	0.541
COC(=O)c1ccc(NC(=O)c2ccccc2SC)cc1	.	.	.	3.26*
CC(=O)c1cc2c(cc1NS(=O)(=O)c1ccc(C)cc1)OCO2	.	.	.	0.236
COc1ccc(C(=O)Nc2cccc(C)c2)cc1	2.5	-4.3	-3.55*	0.906
N#C/C(=C\C1CC=CCC1)c1nc2ccccc2[nH]1 (stereo not given)	9.4	6.2	-1.2	-1.04
COc1ccc(OC)c(C(=O)N2CCC(C(=O)c3ccc(F)cc3)CC2)c1	.	.	.	0.0616
CCOC(=O)c1cnc(SC2CCc3ccccc3C2=O)nc1N (stereo not given)	9.9	7.3	-0.00109	2.74*
CC(C)(C)OC(=O)CNC(=O)c1[nH]cnc1C(=O)N[C@@H](CCCCNC(=O)OC(C)(C)C)C(=O)OC(C)(C)C	.	.	.	2.81*
Cc1cc(NC(=O)C2COc3ccccc3O2)no1 (stereo not given)	-0.9	-0.9	-1.5	1.19
COc1ccccc1OCC(=O)Nc1ccc(S(=O)(=O)Nc2nc(C)cc(C)n2)cc1	10.7	6.5	0.114	3.53*
COc1cc(OC)cc(-c2cc3nc4c(c(N5CCN(c6cnccn6)CC5)n3n2)CCCC4)c1	6.2	6.0	-3.35*	.
O=C(CSc1nnc(Cc2cccs2)n1C1CCCCC1)N1CCCc2ccccc21	1.5	0.5	-0.0902	2.23*
Cn1c(=O)cc(OCC(=O)NCCCN2CCN(c3cccc(Cl)c3)CC2)c2ccccc21	1.4	6.1	-5.26*	-0.249
CCn1cc(C(=O)NC2CCC(C)CC2)c(=O)c2cc(S(=O)(=O)N3CCCCC3)ccc21 (stereo not given)	8.4	1.1	0.74	2.21*
COc1ccc(CNC(=O)Nc2cccc(C)c2)cc1	4.0	4.7	-0.19	1.06
CCOC(=O)c1ccccc1-c1csc(NS(=O)(=O)c2ccc(Cl)cc2)n1	.	.	.	-4.8*
COc1ccc(-c2noc3c2-c2nc(-c4ccc(C)cc4)sc2CC3)cc1	.	.	.	-1.01
O=C(NCc1cccc(C(F)(F)F)c1)C1CC(c2ccccc2C(F)(F)F)=NO1 (stereo not given)	.	.	.	0.00342
CCCC1C2C(=O)N(c3ccccc3OCC)C(=O)C2ON1c1ccccc1 (stereo not given)	.	.	.	-1.26
Cn1c(=O)c2cc(S(=O)(=O)NCCC(=O)NC3CCCCCCC3)ccc2n(C)c1=O	-2.6	2.2	-3.59*	-0.0954
SMILES	PKA kinase inh	ROCK2 blocker	D1 mod	hDAT+cocaine
O=C(NCc1ccc(Cl)cc1)c1ccc(Br)o1	.	.	.	-1.11
CCSc1nnc(NC(=O)C2CCCN(S(=O)(=O)c3cnc[nH]3)C2)s1 (stereo not given)	3.2	4.1	-0.109	0.225
CCOc1ccc(-c2nnc(-c3cccs3)o2)cc1OCC	14.2	6.3	5.05*	-0.211
O=C(NC(=S)Nc1ccc2[nH]ncc2c1)c1ccccc1	.	.	.	-0.0228
CCOC(=O)C(NC(C)=O)(OCc1ccc(F)cc1)C(F)(F)F (stereo not given)	0.5	0.1	-5.72*	0.63
CCOc1cccc(C=Nc2cc(C)cc(C)c2O)c1O	1.4	4.1	-3.75*	0.594
Cc1nc2c(-c3ccccc3)c(C)nn2c(C)c1CCC(=O)NCc1ccco1	5.6	8.2	-5.23*	-0.41
COc1ccc(NC(=O)CSc2nccn2-c2cccc(OC)c2)cc1	-4.5	-5.1	0.193	-0.655
Cc1cc(C)n(C(=O)c2cccc(S(=O)(=O)N3CCOCC3)c2)n1	5.6	5.7	-0.256	-8.32*
CCCCn1nnnc1SCC(=O)N1CCOCC1	.	.	.	-0.806
Cc1oc2cc3c(C(=O)OCCN(C)C)c(C)oc3cc2c1C(=O)OCCN(C)C	8.9	0.8	-3.39*	.
O=C1c2ccccc2C(=O)N1CCC1=CCCCC1	.	.	.	0.124
Cc1nc2c(-c3ccc(F)cc3)c(C)nn2c(C)c1CCC(=O)NC(C)CCc1ccco1 (stereo not given)	-6.5	-2.3	-3.33*	1.25
Nc1ccccc1CNc1nc(NCCO)nc2c1ncn2CCN1CCOCC1	.	.	.	0.311
COc1cc2cc(CN(Cc3cccnc3)C(=O)NCc3ccccc3)c(=O)[nH]c2cc1OC	0.9	1.0	-0.322	-0.00929
CC(O)[C@H]1CN=C(N)N1CCCCC1CCCCC1 (stereo not given in full)	.	.	.	-4.68*
O=C(NCCO)c1ccccc1O	.	.	.	-9.92*
CC1(C)CC(NCc2ccc3c(c2)OCO3)CCO1 (stereo not given)	.	.	.	-0.768
CCOC(=O)CCCNC(=O)COC(=O)c1ccc(O)cc1	.	.	.	2.48*
O=C(NCc1ccco1)c1ccc2c(=O)n(Cc3ccco3)c(SCC(=O)N3CCCC3)nc2c1	-3.1	.	0.235	2.2*
CCCCCCCC(=O)NC(Nc1ccc(S(N)(=O)=O)cc1)C(Cl)(Cl)Cl (stereo not given)	.	.	.	-8.29*
O=C(O)CSc1nnc(-c2ccc(S(=O)(=O)N3CCCC3)cc2)n1Cc1ccco1	3.8	4.5	-4.15*	-0.0035
O=C(Nc1ccc2c(c1)OCO2)c1noc2c1CCCCC2	2.8	-1.8	-4.42*	-1.92
N#CC1=C(N)Oc2n[nH]c(-c3ccccc3)c2C1c1ccncc1 (stereo not given)	-3.8	-1.7	0.393	-0.266
CCN(CC)CCNC(=O)c1ccc2c(=O)n(CCc3ccccc3)c(=O)[nH]c2c1	-3.1	.	-3.15*	1.21
SMILES	PKA kinase inh	ROCK2 blocker	D1 mod	hDAT+cocaine
N#Cc1c(N)oc(-c2ccccc2)c1-c1ccccc1	1.5	.	.	-0.629
CC(C)CCN1CC(C(=O)N2CCN(c3ccc(F)cc3)CC2)CC1=O (stereo not given)	3.1	128.6*	0.315	0.841
O=C(CSc1nc(C2CC2)nc2ccccc12)N1c2ccccc2Sc2ccc(C(F)(F)F)cc21	.	.	.	0.259
CC(C)OC(=O)c1c(N)sc2c1CCCC2	-0.8	-2.9	11.1*	.
O=C(Nc1cccc(-c2csc(-c3ccccc3)n2)c1)c1cccs1	.	.	.	1.52
CCOc1ccc2oc(-c3ccccc3)c(C(=O)N3CCN(CCO)CC3)c2c1	6.4	7.8	1.04	-0.89
CCOC(=O)N1CCC2(CC1)C(C#N)=C(N)Oc1n[nH]c(CSc3ccc(C)cc3)c12	-3.7	-3.7	-4.59*	0.145
Cn1c(SCc2c(F)cccc2Cl)nnc1-c1cccs1	7.6	1.2	0.189	2.3*
O=C1N(CN2CCC3(CC2)OCCO3)c2ccccc2C12OCCCO2	14.5	6.5	-0.841	-0.848
Cc1ccc2oc(=O)cc(CN3CCC(C)CC3)c2c1	-2.4	-2.5	2.95	-0.332
Cc1ccccc1-n1nc(C)c2cc(C(=O)NCc3cccnc3)sc21	3.3	0.4	-4.69*	-0.0468

Screening data (PubChem BioAssay)
